Calls of active or inactive are those of the source.
How the values were obtained:
[1] = target: Albumin (Bos taurus) (UniProt P02769); assay: compounds binding labelled BSA control protein – biochemical, small-molecule microarray, Alexa647 label, 635/667 nm fluorescence, artefact control for SMM control protein annotation, profiling panel (AID 1118); settings: BSA-A647 binding, fluorescence 635 nm, higher = more signal;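 further: score merges 667 nm emission intensity and signal-to-noise per printed compound spot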
[2] = probe aXIP binding to arrayed compounds – biochemical, NeuroSMM set, 635/667 nm fluorescence, primary screen (AID 1119); settings: small-molecule microarray, higher = more signal, called active from +8 up or from −8 down;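 further: probe is the protein aXip251-270 applied at 1 µg/mL to compound-printed slides; binding of probe to printed compounds measured as 667 nm fluorescence plus signal to noise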
[3] = probe aNOTCH3 binding on compound microarray – biochemical, small-molecule microarray, 635/667 nm fluorescence, primary screen (AID 1120); settings: higher = more signal;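 further: probe is a biotin-tagged antibody raised against NOTCH3 rather than NOTCH3 protein; score merges spot fluorescence near 667 nm with spot signal to noise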
[4] = probe aNOTCH2 binding on compound microarray – biochemical, small-molecule microarray, 635/667 nm fluorescence, primary screen (AID 1121); settings: higher = more signal;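 further: score merges feature fluorescence read at 667 nm with its signal to noise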
[5] = target: Carbonic anhydrase 2 (Homo sapiens) (UniProt P00918); assay: compounds binding carbonic anhydrase 2 – biochemical, small-molecule microarray, Alexa647-labelled CAII, profiling panel (AID 1122); settings: CAII-A647 binding fluorescence, higher = more signal
[6] = COS7 lysate on small-molecule microarray, probe aHis, 635 nm (AID 1123); settings: COS7 cell lysate, fluorescence, higher = more signal;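 further: z-score combines 667nm fluorescence intensity with signal-to-noise per printed compound spot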
[7] = probe aLAP1 signal on lysate-treated microarray – cell lysate, small-molecule microarray, COS7 lysate, primary screen (AID 1124); settings: probe aLAP1, fluorescence, higher = more signal;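 further: lysate comes from COS7 cells expressing LAP1 and is applied at 0.3 µg/mL; score merges spot fluorescence near 667 nm with signal-to-noise over triplicate slides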
[8] = tested on: Sam68 (KHDRBS1); assay: compounds binding KHDRBS1 protein – biochemical, small-molecule microarray, 635 nm fluorescence, primary screen (AID 1125); settings: higher = more signal;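 further: score merges 667 nm channel intensity with signal to noise over triplicate slides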
[9] = tested on: Chordin-like protein 2 (CHRDL2); assay: compounds binding chordin-like 2 – biochemical, small-molecule microarray, 635 nm fluorescence, primary screen (AID 1126); settings: fluorescence 635 nm, higher = more signal;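 further: printed compound slides probed with Chrdl2 protein at 4 µg/mL for 1 h at 4 C; score merges 667 nm emission intensity with signal to noise over three replicate slides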
[10] = target: Concanavalin-A (Canavalia ensiformis) (UniProt P02866); assay: compounds binding concanavalin A lectin – biochemical, small-molecule microarray, Alexa647 label, 635 nm, artefact control for SMM control protein annotation, primary screen (AID 1127); settings: ConA-A647 binding fluorescence, higher = more signal;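 further: z combines 667 nm emission intensity with signal-to-noise across three replicate slides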
[11] = compounds binding Alexa647 anti-His antibody – biochemical, small-molecule microarray, 635 nm fluorescence, artefact control for SMM control protein annotation, primary screen (AID 1128); settings: higher = more signal;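 further: score merges feature fluorescence with signal-to-noise for each printed compound spot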
[12] = tested on: Human papillomavirus type 1a E7 protein (residues 1-88); assay: HPV1a E7 small-molecule binders, primary screen, biochemical, small-molecule microarray, residues 1-88, 635 nm (AID 1129); settings: small-molecule microarray binding, fluorescence 635 nm; higher = more signal
[13] = target: Focal adhesion kinase 1 (Homo sapiens) (UniProt Q05397); assay: PTK2 protein binding on printed compound slides – biochemical, small-molecule microarray, 635/667 nm fluorescence, BSA, DTT, primary screen (AID 1130); settings: 635 nm fluorescence, higher = more signal;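 further: composite of spot emission at 667 nm and signal to noise over triplicate slides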
[14] = tested on: Fibrinogen (Alexa647-labelled); assay: Alexa647-fibrinogen binding to printed small molecules – biochemical, small-molecule microarray, 635/667 nm fluorescence, artefact control for SMM control-protein annotation, profiling panel (AID 1131); settings: fibrinogen-A647 binding fluorescence, higher = more signal;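 further: z-score merges 667 nm fluorescence with per-spot signal-to-noise over triplicate slides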
[15] = target: Follistatin (Homo sapiens) (UniProt P19883); assay: FST protein binding to printed compounds – biochemical, small-molecule microarray, 635/667 nm fluorescence, primary screen (AID 1132); settings: 635 nm fluorescence, higher = more signal
[16] = target: Fibroblast growth factor 2 (Homo sapiens) (UniProt P09038); assay: basic fibroblast growth factor binding to printed compounds – biochemical, small-molecule microarray, 635/667 nm fluorescence, primary screen (AID 1133); settings: FGF2, fluorescence 635/667, higher = more signal
[17] = JC-1 mitochondrial potential readout, lung cancer cells – cell-based, A549, JC-1 fluorescence, basal, 24 h, 100 nL, profiling panel (AID 1138); settings: higher = more signal;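 further: A549 lung adenocarcinoma cells under basal conditions with no added stimulus; test concentration not given here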
[18] = tested on: Lefty1; assay: Lefty1 protein binding to printed compounds – biochemical, small-molecule microarray, 635/667 nm fluorescence, primary screen (AID 1139); settings: fluorescence 635/667, higher = more signal
[19] = tested on: wheat germ agglutinin (Triticum aestivum), Alexa647-labelled; assay: Alexa647-WGA lectin binding to printed small molecules – biochemical, small-molecule microarray, 635/667 nm fluorescence, artefact control for SMM control-protein annotation, profiling panel (AID 1140); settings: WGA-A647 binding, 635 nm fluorescence, higher = more signal;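 further: score merges 667 nm feature emission with signal to noise over triplicate slides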
[20] = target: Luciferin 4-monooxygenase (Photinus pyralis) (UniProt P08659); assay: inhibition of purified Photinus pyralis luciferase – biochemical, luminescence, purified enzyme, 2006 set, primary screen (AID 1141); settings: purified firefly luciferase, SteadyGlo luminescence, 30 min; higher = more signal, called active from +8 up or from −8 down;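 further: cell-free assay with purified firefly luciferase at 100 ng per well in PBS; test concentration not given here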
Sequence of Luciferin 4-monooxygenase (Photinus pyralis) (P08659 whole entry, looked up): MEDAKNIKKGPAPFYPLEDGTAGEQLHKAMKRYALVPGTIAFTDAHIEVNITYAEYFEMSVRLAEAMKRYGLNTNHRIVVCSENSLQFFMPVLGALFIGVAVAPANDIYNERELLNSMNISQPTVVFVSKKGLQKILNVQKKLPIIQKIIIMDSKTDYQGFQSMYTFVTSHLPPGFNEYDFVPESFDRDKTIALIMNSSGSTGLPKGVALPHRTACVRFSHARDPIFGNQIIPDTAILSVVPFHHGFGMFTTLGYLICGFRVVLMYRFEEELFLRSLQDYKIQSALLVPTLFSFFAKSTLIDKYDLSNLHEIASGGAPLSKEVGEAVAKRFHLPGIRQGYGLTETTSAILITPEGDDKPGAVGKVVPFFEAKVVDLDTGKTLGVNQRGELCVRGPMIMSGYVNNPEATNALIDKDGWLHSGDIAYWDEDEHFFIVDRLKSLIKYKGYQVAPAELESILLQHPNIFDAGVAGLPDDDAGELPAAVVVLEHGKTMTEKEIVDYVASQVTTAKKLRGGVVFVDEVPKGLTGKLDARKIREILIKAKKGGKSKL

Sequence of Concanavalin-A (Canavalia ensiformis) (P02866 whole entry, looked up): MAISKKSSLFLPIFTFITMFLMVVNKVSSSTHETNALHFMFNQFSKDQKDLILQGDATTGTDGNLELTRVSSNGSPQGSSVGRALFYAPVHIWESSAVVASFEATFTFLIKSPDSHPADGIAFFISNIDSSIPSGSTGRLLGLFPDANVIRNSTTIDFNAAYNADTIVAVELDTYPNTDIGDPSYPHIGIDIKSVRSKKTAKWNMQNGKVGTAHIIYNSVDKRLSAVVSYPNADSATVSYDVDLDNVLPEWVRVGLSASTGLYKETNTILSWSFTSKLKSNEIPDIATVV
Sequence of Follistatin (Homo sapiens) (P19883 whole entry, looked up): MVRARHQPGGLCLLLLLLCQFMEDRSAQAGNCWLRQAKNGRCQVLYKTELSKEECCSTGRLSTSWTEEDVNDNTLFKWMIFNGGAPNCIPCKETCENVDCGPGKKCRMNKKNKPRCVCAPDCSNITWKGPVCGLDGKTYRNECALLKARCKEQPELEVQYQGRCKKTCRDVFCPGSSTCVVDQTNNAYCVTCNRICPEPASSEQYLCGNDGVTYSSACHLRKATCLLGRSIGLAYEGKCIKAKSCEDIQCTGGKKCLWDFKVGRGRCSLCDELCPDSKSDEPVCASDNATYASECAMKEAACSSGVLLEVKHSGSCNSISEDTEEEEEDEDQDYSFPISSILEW
Sequence of Fibroblast growth factor 2 (Homo sapiens) (P09038 whole entry, looked up): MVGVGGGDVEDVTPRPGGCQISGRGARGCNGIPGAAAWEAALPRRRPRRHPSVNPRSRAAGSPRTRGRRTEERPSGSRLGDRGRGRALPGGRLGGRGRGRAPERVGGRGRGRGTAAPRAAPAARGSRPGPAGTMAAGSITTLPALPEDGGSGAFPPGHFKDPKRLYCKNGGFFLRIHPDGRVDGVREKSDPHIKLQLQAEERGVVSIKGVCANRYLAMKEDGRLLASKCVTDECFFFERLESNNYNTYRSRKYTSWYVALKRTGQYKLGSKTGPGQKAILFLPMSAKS
Sequence of Albumin (Bos taurus) (P02769 whole entry, looked up): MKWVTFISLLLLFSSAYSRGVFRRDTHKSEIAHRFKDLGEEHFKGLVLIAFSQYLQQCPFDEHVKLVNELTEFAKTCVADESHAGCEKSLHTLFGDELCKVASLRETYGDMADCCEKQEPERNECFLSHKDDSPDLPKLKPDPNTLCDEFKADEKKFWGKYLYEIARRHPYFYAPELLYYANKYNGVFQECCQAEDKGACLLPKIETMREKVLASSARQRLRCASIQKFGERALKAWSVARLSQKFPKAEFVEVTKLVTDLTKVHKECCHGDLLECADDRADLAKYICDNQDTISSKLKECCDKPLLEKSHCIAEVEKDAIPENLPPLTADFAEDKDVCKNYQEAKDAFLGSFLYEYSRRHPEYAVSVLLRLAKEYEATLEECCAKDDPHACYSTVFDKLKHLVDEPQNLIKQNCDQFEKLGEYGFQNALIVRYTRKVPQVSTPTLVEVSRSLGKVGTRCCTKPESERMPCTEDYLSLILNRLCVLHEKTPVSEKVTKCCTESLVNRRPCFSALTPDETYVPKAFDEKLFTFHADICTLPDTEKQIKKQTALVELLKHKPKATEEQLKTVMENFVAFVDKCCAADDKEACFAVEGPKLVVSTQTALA
Sequence of Focal adhesion kinase 1 (Homo sapiens) (Q05397 whole entry, looked up): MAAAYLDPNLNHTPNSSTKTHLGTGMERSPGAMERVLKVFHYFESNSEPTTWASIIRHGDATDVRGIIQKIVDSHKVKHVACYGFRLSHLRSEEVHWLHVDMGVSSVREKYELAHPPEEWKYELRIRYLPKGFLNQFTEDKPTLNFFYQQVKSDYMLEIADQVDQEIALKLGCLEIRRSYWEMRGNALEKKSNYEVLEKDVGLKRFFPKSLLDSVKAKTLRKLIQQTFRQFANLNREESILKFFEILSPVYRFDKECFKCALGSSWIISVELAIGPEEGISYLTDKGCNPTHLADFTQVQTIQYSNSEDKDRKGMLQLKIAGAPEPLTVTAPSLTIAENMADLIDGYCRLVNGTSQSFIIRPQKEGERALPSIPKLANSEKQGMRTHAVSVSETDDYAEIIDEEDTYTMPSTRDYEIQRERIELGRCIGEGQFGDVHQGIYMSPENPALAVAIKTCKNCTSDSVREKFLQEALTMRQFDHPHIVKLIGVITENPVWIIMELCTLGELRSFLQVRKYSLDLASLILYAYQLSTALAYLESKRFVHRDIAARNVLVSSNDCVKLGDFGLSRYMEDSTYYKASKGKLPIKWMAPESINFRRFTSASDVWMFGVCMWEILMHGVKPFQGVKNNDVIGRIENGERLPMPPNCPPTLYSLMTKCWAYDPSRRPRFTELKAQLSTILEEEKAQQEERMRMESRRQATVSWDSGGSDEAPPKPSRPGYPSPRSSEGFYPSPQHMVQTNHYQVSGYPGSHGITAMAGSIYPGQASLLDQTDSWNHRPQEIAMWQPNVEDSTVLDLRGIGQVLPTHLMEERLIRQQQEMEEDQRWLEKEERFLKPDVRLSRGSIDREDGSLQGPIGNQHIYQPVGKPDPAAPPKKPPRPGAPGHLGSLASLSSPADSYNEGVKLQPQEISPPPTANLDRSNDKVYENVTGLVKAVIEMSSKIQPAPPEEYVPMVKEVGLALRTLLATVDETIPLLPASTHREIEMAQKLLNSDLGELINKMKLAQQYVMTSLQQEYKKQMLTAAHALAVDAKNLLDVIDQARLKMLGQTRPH

SMILES | composite z-score [1] | composite Z-score [2] | composite z-score [3] | composite z-score [4] | composite z-score [5] | composite z-score [6] | composite z-score [7] | composite z-score [8] | composite z-score [9] | composite z-score [10] | composite z-score [11] | composite z-score [12] | composite z-score [13] | composite z-score [14] | composite z-score [15] | composite z-score [16] | z-score [17] | composite z-score [18] | composite z-score [19] | z-score [20]
CCOC(=O)C1=C[C@@H](C(C)(C)C)N(S(=O)(=O)c2ccc(C)cc2)[C@H]1c1ccc(C#N)cc1 | 0.684 | -0.795 (inactive) | 0.0935 | 0.0655 | 0.632 | 2.72 | 0.969 | 1.31 | 0.582 | 1.09 | 1.16 | 1.23 | 0.637 | 0.996 | 0.599 | 0.0014 | 1.53 | 0.307 | 1.08 | 1.82 (inactive)
C=C(CCCC)/C(=C/C[C@H](OC(=O)c1ccncc1)c1ccccc1OCCO)c1cc(C(=O)OC)ccc1OC | -0.172 | -0.0743 (inactive) | -0.0362 | -0.145 | 0.63 | 1.2 | 0.127 | 1.05 | 0.647 | 0.749 | 2.75 | 0.488 | 0.0357 | 0.013 | 0.95 | 0.969 | 2.03 | 0.979 | -0.0208 | -0.776 (inactive)
CCCC=C(CCC)[C@@H](NC(=O)OCC(C)C)c1ccc(C(=O)OC)cc1 | -0.0782 | -0.773 (inactive) | -0.0328 | -0.15 | 0.133 | 0.141 | 0.35 | 0.687 | 0.436 | 0.256 | 0.403 | 0.717 | 1.16 | 0.441 | -0.133 | 0.462 | 0.744 | 0.704 | 0.0477 | 2.34 (inactive)
Cc1ccc(S[C@]2(C(=O)NCCCN(C)C)CC(=O)N(C3Cc4ccccc4C3)[C@@H]2c2ccc(CO)cc2I)cc1 | 0.827 | 0.42 (inactive) | -0.0569 | -0.18 | 0.715 | 0.83 | -0.312 | 0.125 | -0.745 | 0.441 | 0.0192 | 0.132 | -0.0489 | 0.493 | 0.135 | -0.813 | -0.522 | -0.515 | 0.0805 | -0.222 (inactive)
COC(=O)[C@@]1(Cc2ccc(OC)cc2)[C@H]2c3cc(C(=O)N(C)C)[nH]c3C[C@H]2CN1C(=O)c1ccccc1 | 0.0277 | 0.184 (inactive) | -0.0477 | 0.013 | 0.742 | 0.1 | -0.106 | -1.13 | -0.372 | 0.0575 | 0.279 | -0.154 | 0.0999 | 0.804 | -0.205 | -0.738 | 0.638 | -0.275 | 0.895 | 0.0806 (inactive)
COc1ccc(C(O)C2C=CC3C(=O)N(C)C(=O)C3N2N(c2ccccc2)c2ccccc2)cc1 (stereo not given) | 0.86 | 0.828 (inactive) | 0.016 | -0.0657 | 0.728 | 1.49 | 0.0978 | 0.731 | 0.0617 | 0.632 | 2.06 | 0.906 | 0.167 | 0.805 | 1.03 | 0.149 | 1.25 | -0.729 | 1.28 | 0.322 (inactive)
COc1ccc([Si](C)(C)[C@H]2[C@H](CCO)O[C@@]3(C(=O)N(Cc4cccc(N(C=O)c5ccccc5)c4)c4ccccc43)[C@@H]2C)cc1 | 0.291 | -0.313 (inactive) | 0.059 | -0.102 | 0.467 | 1.28 | 0.677 | 1.28 | 0.293 | 1.15 | 0.911 | 1.19 | -0.048 | 0.777 | 0.832 | 0.886 | 0.837 | 1.05 | 0.259 | 0.281 (inactive)
CC(C)N1C(=O)c2ccccc2[C@@H](C(=O)NCC(F)(F)F)[C@@H]1c1ccc(CO)cc1 | -0.826 | 0.492 (inactive) | -0.1 | -0.07 | 0.587 | 0.425 | -0.282 | -0.28 | -0.474 | 0.104 | -0.0668 | 0.0715 | 0.284 | -0.537 | 0.527 | 0.0683 | 1.41 | -0.232 | -0.348 | -0.189 (inactive)
O=C1C[C@@](C(=O)O)(c2ccc([N+](=O)[O-])cc2)[C@@H](c2ccc(CO)cc2)N1C1CCCCC1 | 0.88 | 0.628 (inactive) | 0.204 | -0.0029 | 0.508 | 2.02 | 0.281 | 1.34 | 0.0583 | 1.05 | 1.82 | 1.23 | 0.54 | 0.953 | 1.01 | 0.26 | 0.57 | 0.312 | 0.92 | -1.81 (inactive)
COC(=O)[C@H](Cc1ccccc1)N1CC2=CCCC=C[C@@H]2[C@H]1[C@H](O)Cc1ccccc1 | 0.0618 | 0.495 (inactive) | 0.17 | -0.118 | 0.708 | 0.25 | 0.368 | 0.374 | 0.204 | 0.854 | -0.305 | 0.431 | -0.384 | 0.515 | 0.87 | 0.122 | 0.18 | 0.273 | 0.261 | -0.62 (inactive)
COCCCN1C(=O)[C@@]2(c3ccc([N+](=O)[O-])cc3)CC(=O)N(CC34CC5CC(CC(C5)C3)C4)[C@@H]2c2ccc(CO)cc21 | -0.0098 | 0.208 (inactive) | -0.101 | -0.0666 | 0.48 | 0.373 | 0.991 | 0.229 | -0.0444 | 0.728 | -0.0041 | -0.217 | -0.102 | -0.753 | 1 | 0.232 | 0.961 | 0.739 | 0.115 | -0.844 (inactive)
